# Screening data deposited in PubChem BioAssay by National Center for Advancing Translational Sciences (NCATS).
# Compounds with a hit are over-represented: about 7.3% of the library has one in this group of screens.
# VACV Venus inh – qHTS for Stage-Specific Inhibitors of Vaccinia Orthopoxvirus: Venus Reporter Primary qHTS | Vaccinia virus Venus reporter expression, fluorescence | Potency, µM (titrated, usually from 36.5 µM), inactives show at the highest dose activity change, negative = inhibition, usual class: inhibitors | 0.46% of 330,000 active | AID 720580, 2013; calls by dose curve; tested in A549 cells; note: potency is the fitted concentration of half-maximal effect; nearly all actives have a fitted effect of over 30% in size
# VACV mCherry inh – qHTS for Stage-Specific Inhibitors of Vaccinia Orthopoxvirus: mCherry Reporter Primary qHTS. Vaccinia virus mCherry reporter infection, fluorescence. Potency, µM (titrated, usually from 36.5 µM), without a hit: at the top dose activity change, negative = inhibition, most hits filed as inhibitors. 0.63% of 310,000 active; calls by dose curve; tested in A549 cells; note: potency is the fitted concentration of half-maximal effect; nearly all actives have a fitted effect of over 35% in size
# HCV inh – qHTS Assay for Inhibitors of Hepatitis C Virus (HCV); Huh7.5.1 HCVcc-Cre infection, luciferase reporter, 44 h; Potency, µM (series often up to 41.8 µM), for inactives: at the top dose activity change, negative = inhibition, most hits filed as inhibitors; 3.4% of 340,000 active; AID 651820, 2012; active = well fitted inhibition curve with a large enough effect; inconclusive = small, poorly fitted or top-dose-only effect, or another doubt; inactive = no such curve, though single readings can be large or run the other way; note: potency is the fitted concentration of half-maximal effect
#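 Antiviral activity was scored by luciferase reporter output from cells infected with HCVcc-Cre (~0.5 moi) in presence of compound, 44 h infection period, cells seeded 1,000/well 4 h prior.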
# HCMV antiviral – qHTS Assay for inhibitors of the human cytomegalovirus (HCMV). HFF cells, HCMV-luciferase reporter, 72 h; hits give low values. activity change, negative = inhibition, % at 57.5 µM. 4.5% of 410,000 active. AID 1259415, 2018; in the data active = activity change below about -60%; inconclusive = no clear call, values can overlap the other calls; inactive = above about -39%
#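 Cell-based, HFFs, 1000 cells/well, 16 h 37C; cpds in DMSO + HCMV-luc, MOI 1 PFU/cell; 72 h 37C; OneGlo luminescence after 5 min RT; norm. to buffer vs Salinomycin 10uM.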
# FMDV inh – High Throughput Screening for Foot and Mouth Disease Virus Antivirals | 1.2% of 410,000 active | Potency, µM (highest dose often 57.9 µM), inactives show top-dose activity change, negative = inhibition, usual class: inhibitors | FMDV antiviral cell-based qHTS; calls by dose curve; tested in HEK293T cells; note: read-out not given here; potency is the fitted concentration of half-maximal effect; nearly all actives have a fitted effect of over 45% in size
# The depositor's hits bear a star; i = inactive; ? = inconclusive; . = not tested or not shown. % is set by controls: 0 for no effect and ±100 for the full control effect.
SMILES,VACV Venus inh,VACV mCherry inh,HCV inh,HCMV antiviral,FMDV inh
Cc1c(C(=O)NCc2ccccc2Br)oc2c1-c1[nH]ncc1CC2,-9%,-7%,.,53,7%
CC(C)(C)n1nnnc1C(c1cccs1)N(Cc1cccnc1)Cc1ccco1 (configuration not stated),-23%,-27%,-18%,-11,-17%
COc1cc(OC)c(CN2CCOc3ccc(CN4CCC(O)CC4)cc3C2)c(OC)c1,-4%,-17%,.,.,-12%
Cc1ccc(CSCC(=O)NCCc2ccccc2)cc1,-10%,i,-21%,-100*,9%
CCOc1ccc(OCC)c(NS(=O)(=O)c2cc(-c3cc(C)no3)ccc2C)c1,-5%,-6%,.,0,-13%
CCN(CC)C(=O)c1cccc(-c2csc(C(O)c3cccc(Cl)c3)n2)c1 (configuration not stated),-11%,i,.,?,28µM*
CCOC(=O)c1c(C)[nH]c(C2=NNC(=NC3CC3)SC2)c1C,.,.,?,.,22µM*
COc1ccc(C(=O)c2ccc(OC)c(OC)c2OC)cc1,-26%,-6%,?,-14,4%
CCN(CC)S(=O)(=O)c1ccc(NC(=O)c2ccc(Sc3nncn3C)c([N+](=O)[O-])c2)cc1,?,?,-13%,-81*,-28%
Cn1cc(CN2CCC(C(=O)NC(c3ccc(-c4ccccc4)cc3)c3cnccn3)CC2)c2ccccc21 (configuration not stated),11µM*,?,.,-11,0%
Nc1ccc(/C=C/c2cccc3cccnc23)cc1,-21%,-8%,.,.,.
COc1ccc(C(=O)Nc2nc3ccccc3s2)c(OC)c1,-14%,1%,-8%,-97*,0.13µM*
Cc1ccc(C)c(CN2C(=O)C3(c4ccccc42)N(c2ccc(Cl)cc2)C(=O)CS3(=O)=O)c1 (configuration not stated),-3%,0%,.,-4,-21%
COc1cccc(Cn2cnc(-c3ccccc3OC)c2-c2cccnc2)c1,-6%,-14%,.,-24,-5%
CC(C)CC(=O)C1CCCN(C(=O)c2ccc3oc(Cc4ccccc4)nc3c2)C1 (configuration not stated),-8%,-14%,22µM*,-14,-23%
O=C1c2[nH]nc(-c3ccccc3O)c2C(c2cccc(Br)c2)N1Cc1ccncc1 (configuration not stated),?,?,.,-82*,10%
CCCC(=O)OC[C@H]1CN([C@H](C)c2ccccc2)S(=O)(=O)c2c(F)cccc2O1,.,.,.,-3,.
Cc1ccc(C)n1-n1cnc2sc(-c3ccccc3)cc2c1=O,-14%,i,22µM*,-34,?
COc1ccc(-c2nc3ccc(Br)cn3c2Cc2cccc(Cl)c2)cc1OC,5%,15%,.,?,-15%
COc1ccc(C(C)C(=O)c2ccc(O)cc2O)cc1 (configuration not stated),-12%,-11%,.,.,0%
CCOC(=O)c1c(NC(=O)C(C)OC(=O)C2=COCCO2)sc2c1CCCC2 (configuration not stated),.,.,13µM*,.,-27%
CN(Cc1ccccc1)C(=S)NC(=O)c1ccccc1,-9%,?,8%,7,3%
COc1ccc(CC(N)c2csc(Nc3ncccn3)n2)cc1 (configuration not stated),?,13µM*,.,?,-22%
CCCOc1ccccc1NC(=O)c1ccc(N)cc1,.,.,7.1µM*,-34,8%
O=C(Nc1cccc(S(=O)(=O)c2cccc(NC(=O)c3ccco3)c2)c1)c1ccco1,-14%,7%,11µM*,-69*,35µM*
SMILES,VACV Venus inh,VACV mCherry inh,HCV inh,HCMV antiviral,FMDV inh
COc1ccc2nc(NC(=O)c3cccc(-c4cc5ccccc5oc4=O)c3)sc2c1,13µM*,?,11µM*,1,-17%
O=C(/C=C/c1ccccc1)c1ccc(O[C@H]2OC(CO)C(O)C(O)C2O)cc1O (some centres not stated),-8%,-11%,.,.,15%
Cc1ccc(F)cc1C(=O)N1CCC1(C)C(=O)O (configuration not stated),2%,17%,.,-25,-18%
O=C(CN1C(=O)COc2ccc(Cl)cc21)Nc1ccc(F)cc1,-10%,-6%,.,-8,-10%
COc1ccc(OC)c(C2=Nn3c(nnc3-c3cccc(OC(C)C)c3)SC2)c1,.,.,10µM*,-9,6%
O=C(Nc1ccc2oc(-c3cccnc3)nc2c1)c1ccc(-c2ccc(OC(F)(F)F)cc2)o1,8%,-1%,.,-9,-30%
CCOc1ccccc1N(CC(=O)Nc1cc(OC)ccc1OC)S(=O)(=O)c1ccccc1,.,.,?,-102*,-15%
CCN1CCN(CC(=O)n2c3c(c4ccccc42)CC(C)CC3)CC1 (configuration not stated),-17%,.,3.2µM*,-30,-23%
